Screening data as filed in PubChem.
Most compounds without a hit are left out; they make up all but 7% or so of the library.
GRIN3A LBD mod = NR3A (human) ligand-binding domain modulation; 340,000 compounds, 2.5% hits; AID 1259313; Tm shift relative to glycine control, % at 25 µM; NR3A LBD differential scanning fluorimetry, Tm shift; 0% = protein alone, 100% = glycine-bound protein;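 active means melting temperature shift of at least 10% of the positive control shift, at one fixed dose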
AHR act = activates the human aryl hydrocarbon receptor; activation, % at 5 µM; AID 2796; 320,000 compounds, 2.5% hits; P35869; AHR-responsive luciferase reporter cells, luminescence; in the data active means activation above about 47%;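 further: 0% = vehicle wells and 100% = reference agonist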
Target sequence (P35869 whole entry, looked up): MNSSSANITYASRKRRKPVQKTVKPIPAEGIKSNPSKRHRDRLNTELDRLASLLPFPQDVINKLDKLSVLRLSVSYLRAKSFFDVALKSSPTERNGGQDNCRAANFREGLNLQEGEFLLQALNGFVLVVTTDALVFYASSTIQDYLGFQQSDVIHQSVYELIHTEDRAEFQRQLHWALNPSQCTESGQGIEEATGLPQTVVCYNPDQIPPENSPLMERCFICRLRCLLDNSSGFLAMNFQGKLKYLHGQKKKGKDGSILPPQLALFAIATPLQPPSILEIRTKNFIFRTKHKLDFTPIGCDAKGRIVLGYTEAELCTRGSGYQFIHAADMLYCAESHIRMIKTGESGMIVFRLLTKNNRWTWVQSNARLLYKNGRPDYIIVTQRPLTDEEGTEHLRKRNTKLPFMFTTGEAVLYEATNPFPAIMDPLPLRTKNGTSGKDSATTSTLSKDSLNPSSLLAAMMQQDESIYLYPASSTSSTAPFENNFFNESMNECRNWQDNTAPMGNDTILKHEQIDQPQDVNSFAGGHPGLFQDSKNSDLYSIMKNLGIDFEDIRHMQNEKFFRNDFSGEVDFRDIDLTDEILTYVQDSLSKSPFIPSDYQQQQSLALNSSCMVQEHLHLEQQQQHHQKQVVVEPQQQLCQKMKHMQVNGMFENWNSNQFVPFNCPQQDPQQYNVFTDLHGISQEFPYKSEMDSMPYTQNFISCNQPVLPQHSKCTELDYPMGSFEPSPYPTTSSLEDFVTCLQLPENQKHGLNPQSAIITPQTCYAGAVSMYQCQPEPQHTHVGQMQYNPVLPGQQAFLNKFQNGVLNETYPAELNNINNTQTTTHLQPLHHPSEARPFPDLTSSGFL
KLK7 zymogen act = activates the human kallikrein-7 zymogen; 370,000 compounds, 0.9% hits; purified proKLK7, EDANS-DABCYL substrate fluorescence; 100% is mature enzyme control, 0% vehicle; activation, % at 7 µM; AID 652039; P49862;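 active means activation above the mean of all tested compounds plus 3 SD, computed per campaign excluding outliers beyond control limits, cut at about 13% in these data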
ADAM17 inh = inhibits human ADAM17; inhibition, % at 6.95 µM; P78536; 370,000 compounds, 0.83% hits; recombinant ADAM17, EDANS/DABCYL FRET peptide cleavage;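 active means inhibition above the mean of compounds lying between control limits plus 3 SD, set per campaign, cut at about 8.5% in these data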;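 further: 0% = DMSO-only wells as the low control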
ADAM10 inh = ADAM10 inhibition, QFRET primary screen | O14672 | recombinant ADAM10, EDANS/DABCYL FRET peptide cleavage, 3 h | inhibition, % at 7 µM | 370,000 compounds, 0.62% hits | AID 720582;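 active means inhibition above a per-campaign cutoff equal to the mean of compounds falling between control-based bounds plus 3 SD, cut at about 20% in these data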;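 further: 0% = DMSO wells while the 100% control is not disclosed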
rCAG binder = molecules binding r(CAG) RNA repeats; AID 651821; inhibition, % at 3 µM; r(CAG) RNA repeat, TO-PRO-1 dye displacement fluorescence; 370,000 compounds, 1.3% hits;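 active means inhibition above the plate cutoff, the mean of all test compounds on that plate plus 3 SD, cut at about 35% in these data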;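 further: 0% = DMSO alone and 100% = 100 µM mitoxantrone as full dye displacement; higher means more dye released from RNA so lower well fluorescence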
An asterisk follows results filed as active.

`O=C(Nc1ccc2c(c1)OCO2)c1ccc(Cl)c(S(=O)(=O)N2CCOCC2)c1` gave GRIN3A LBD mod 17.6*, AHR act 39.8, KLK7 zymogen act -0.5, ADAM17 inh -4.2, ADAM10 inh 0.0 and rCAG binder 2.0.
Cc1ccc(NC(=O)c2cc(Cl)nc3ccccc23)cc1 was read as GRIN3A LBD mod -0.9, AHR act 32.3, KLK7 zymogen act 0.1, ADAM17 inh 2.0, ADAM10 inh 2.4 and rCAG binder 5.3.
Oc1cccc2ccc(/C=C/c3cccs3)nc12 was read as GRIN3A LBD mod -1.9, AHR act 70.3*, KLK7 zymogen act 0.2, ADAM17 inh 3.2, ADAM10 inh -6.8 and rCAG binder 7.9.
For CC(=O)c1ccc(NC(=O)C2=CC(c3cccs3)=NS(=O)(=O)N2C)cc1 the results were GRIN3A LBD mod -8.7, AHR act 0.4, KLK7 zymogen act 0.5, ADAM17 inh 1.8, ADAM10 inh 4.3 and rCAG binder 6.5.
CCC(=O)Nc1ccc2c(c1)C(=O)c1ccccc1C2=O was read as GRIN3A LBD mod -1.1, AHR act 68.8*, KLK7 zymogen act -0.1, ADAM17 inh 1.5, ADAM10 inh -2.3 and rCAG binder 7.2.
For Fc1ccc(/C=N/Nc2nn[nH]n2)cc1 the results were GRIN3A LBD mod -2.1, AHR act 1.7, KLK7 zymogen act 0.0, ADAM17 inh -1.1, ADAM10 inh -1.5 and rCAG binder -1.3.
`CCCOc1ccc(-c2nn(-c3ccccc3)cc2/C=C2\SC(N)=NC2=O)cc1C` gave GRIN3A LBD mod 16.4*, AHR act 9.9, KLK7 zymogen act -0.4, ADAM17 inh -1.8, ADAM10 inh 1.1 and rCAG binder 4.5.
O=C(Nc1ccc(F)cc1)C(Sc1nc2ccccc2[nH]1)c1ccccc1 (stereo not drawn) was read as GRIN3A LBD mod -15.8, AHR act 69.3*, KLK7 zymogen act 0.0, ADAM17 inh 1.6, ADAM10 inh 7.1 and rCAG binder 5.5.
For Cc1cccc(NC(=O)c2ccc(NS(=O)(=O)c3c(C)noc3C)cc2)c1 the results were GRIN3A LBD mod 28.9*, AHR act 13.2, KLK7 zymogen act -0.6, ADAM17 inh 0.2, ADAM10 inh 1.5 and rCAG binder 12.4.
`CCCCNC(=O)c1[nH]c(C2CCNCC2)nc1-c1cccc(C(F)(F)F)c1` gave KLK7 zymogen act 0.3, ADAM17 inh -4.3, ADAM10 inh -10.9 and rCAG binder 3.2.
Cc1nc(NC(=O)/C=C/c2ccccc2)sc1C(=O)Nc1cccc(Cl)c1 was read as GRIN3A LBD mod 31.6*, AHR act 8.2, KLK7 zymogen act -52.0, ADAM17 inh -4.0, ADAM10 inh -0.8 and rCAG binder -0.3.
Screening COc1ccc(CN2CN3CCc4ccccc4C3CS2(=O)=O)cc1 (stereo not drawn) returned KLK7 zymogen act 0.2, ADAM17 inh -5.0, ADAM10 inh -7.0 and rCAG binder 8.6.
`CCN1Cc2c(/C=C/c3ccccc3)nc3ccc(OC)cc3c2N(c2cccc(Cl)c2)C1` gave GRIN3A LBD mod 3.2, AHR act 65.0*, KLK7 zymogen act -1.4, ADAM17 inh -20.5, ADAM10 inh -47.4 and rCAG binder 9.6.
For CC(=O)c1cc(-c2ccccc2)c(=O)n2c1CCC2 the results were KLK7 zymogen act 0.6, ADAM17 inh -1.0, ADAM10 inh -8.4 and rCAG binder 5.2.
`N#CCc1ccc(NC(=O)Nc2cccc(Cl)c2)cc1` gave GRIN3A LBD mod 25.6*, AHR act 2.5, KLK7 zymogen act -0.5, ADAM17 inh 0.7, ADAM10 inh 8.5 and rCAG binder 2.0.
CN1c2ccccc2Sc2cc(N)ccc21 was read as GRIN3A LBD mod 0.3, AHR act 62.1*, KLK7 zymogen act -0.4, ADAM17 inh 2.3, ADAM10 inh 9.7 and rCAG binder 5.3.
Screening CC1(C)CC(=O)C=C(c2ccc3c(c2)OCO3)C1 returned GRIN3A LBD mod -1.4, AHR act 59.4*, KLK7 zymogen act 2.1, ADAM17 inh -11.2, ADAM10 inh -25.4 and rCAG binder -3.8.
CC1(C)CC(=O)N(CC(=O)N2CCN(Cc3ccc4c(c3)OCO4)CC2)c2ccccc2S1(=O)=O was read as KLK7 zymogen act 0.6, ADAM17 inh -2.6, ADAM10 inh -1.2 and rCAG binder 1.2.
Screening COc1ccc(S[C@]2(C(=O)N3CCN(c4ncccn4)CC3)CC(=O)N(C(=O)c3ccccc3)[C@@H]2c2ccc(OC)cc2)cc1 returned KLK7 zymogen act -0.2, ADAM17 inh 3.8, ADAM10 inh -5.3 and rCAG binder 15.0.
For COc1cc([N+](=O)[O-])cc2sc(NC(=O)c3c(F)cccc3F)nc12 the results were GRIN3A LBD mod 5.1, AHR act 1.1, KLK7 zymogen act 0.3, ADAM17 inh -3.2, ADAM10 inh -9.9 and rCAG binder -1.3.
For CC(=O)N1c2ccccc2Sc2ccccc21 the results were GRIN3A LBD mod -2.9, KLK7 zymogen act 0.8, ADAM17 inh -2.0, ADAM10 inh -1.5 and rCAG binder -3.3.
`O=C1c2ccccc2C(c2nnnn2-c2ccc3c(c2)OCCO3)N1Cc1cccs1` (stereo not drawn) gave KLK7 zymogen act -0.3, ADAM17 inh -4.0, ADAM10 inh 1.6 and rCAG binder 1.9.
Screening Brc1ccc(-c2cn3c(n2)SCC3)cc1 returned GRIN3A LBD mod 0.0, AHR act -4.4, KLK7 zymogen act 0.2, ADAM17 inh -5.3, ADAM10 inh -2.7 and rCAG binder -0.7.
`Cc1ccc(C)c(-c2nc3ccc(N)cc3[nH]2)c1` gave GRIN3A LBD mod 3.4, AHR act 7.3, KLK7 zymogen act -1.0, ADAM17 inh -347.7, ADAM10 inh inactive and rCAG binder 3.0.
`Clc1ccc2c(N/N=C/c3cccc(Br)c3)ccnc2c1` gave GRIN3A LBD mod 15.3*, AHR act 45.7, KLK7 zymogen act -1.9, ADAM17 inh 5.6, ADAM10 inh -10.1 and rCAG binder 14.0.
Screening C=CCn1cnc2c(c1=O)c1nc3ccccc3nc1n2/N=C/c1cccc(OC)c1 returned GRIN3A LBD mod 11.1*, KLK7 zymogen act 0.6, ADAM17 inh -0.8, ADAM10 inh 12.7 and rCAG binder 0.8.
For O=C(c1ccccc1F)N1C(=O)c2cccc3cccc1c23 the results were GRIN3A LBD mod -0.5, AHR act 2.2, KLK7 zymogen act 7.7, ADAM17 inh -9.6, ADAM10 inh -27.1 and rCAG binder -0.2.
For COC(=O)c1cc2c(c3c4cc(F)ccc4n(S(=O)(=O)c4ccc(C)cc4)c13)C(=O)N(Cc1ccccc1)C2 the results were KLK7 zymogen act -0.5, ADAM17 inh -2.1, ADAM10 inh -7.0 and rCAG binder 12.5.
